Compound activity (PubChem BioAssay)
NALP1 inh – inhibitors of NALP1 inflammasome in yeast; S. cerevisiae NALP1/ASC/caspase-1 growth, X-gal OD620, 72 h; inhibition, % at 10 µM; 280,000 compounds, 0.61% hits; AID 2071; in the data active = inhibition mostly above about 24%, no sharp cut-off; inactive = mostly below about 32%
TIM10 inh – TIM10 yeast growth inhibition. S. cerevisiae TIM10 strain growth, BacTiter-Glo luminescence, 24 h. inhibition, % at 10 µM. 330,000 compounds, 1.4% hits. AID 463195;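 active = inhibition of 40% or more at the single tested concentration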;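 also: wild-type TIM10 isogenic control strain grown at permissive 25 °C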
NLRP3 yeast inh – inhibitors of NALP3 inflammasome in yeast. Yeast reconstituted NLRP3/ASC/caspase-1, beta-gal luminescence, 24 h. inhibition, % at 10 µM. 330,000 compounds, 0.39% hits;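 active = inhibition of 50% or more; inactive = inhibition below 50%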;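 also: plate controls were induced DMSO wells for no effect and uninduced yeast grown without galactose for full effect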
tim10-1 inh – growth inhibitors of tim10-1 mutant yeast. inhibition, % at 20 µM. S. cerevisiae tim10-1 ts strain growth, BacTiter-Glo, 24 h. AID 463190. 330,000 compounds, 2.2% hits;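 active = inhibition of at least 40%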;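 also: mutant grown at 25 °C; 0% = DMSO wells with yeast and 100% = wells holding no yeast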
tim23-1 inh – growth inhibitors of tim23-1 mutant yeast; S. cerevisiae tim23-1 growth, BacTiter-Glo luminescence, 24 h; inhibition, % at 20 µM; 330,000 compounds, 1.3% hits;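 active = growth inhibition of the mutant yeast at or above 50%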;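 also: temperature-sensitive mutant grown at 25 °C; plate controls were DMSO-treated mutant yeast for no effect and medium wells lacking yeast for full effect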
tim23-1 conf – confirmation of tim23-1 mutant yeast growth inhibitors; shares compounds with tim23-1 inh; S. cerevisiae tim23-1 growth, BacTiter-Glo luminescence, 24 h; inhibition, % at 20 µM; 4,400 compounds, 83% hits; AID 463218;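 active = inhibition above about 39% in either of two replicate wells at 20 µM, limit read from the data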;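 also: temperature-sensitive tim23-1 mutant grown at 25 °C; 0% = DMSO wells with yeast and 100% = medium wells without yeast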
Active calls of the source: *; . = no result given. An excerpt weighted towards active compounds, which were near 4% of everything screened.

SMILES	NALP1 inh	TIM10 inh	NLRP3 yeast inh	tim10-1 inh	tim23-1 inh	tim23-1 conf
Cn1cnc(S(=O)(=O)Nc2ccccc2C(=O)NCC2CC2)c1	.	2.7	20.0	-0.4	-9.4	.
O=C(CCCN1C(=O)/C(=C/c2ccccc2)SC1=S)Nc1cccc(O)c1	-14.8	33.4	12.0	37.7	50.2*	50.0*
O=[N+]([O-])c1ccccc1/C=N/n1c(C2CCCCC2)n[nH]c1=S	2.7	37.0	19.8	39.8	59.3*	48.5*
Cn1nc(C(=O)N2CCC(C(N)=O)CC2)c2c1-c1ccccc1SC2	11.2	1.9	19.8	-19.8	-3.3	.
O=c1c(O)c(-c2ccc(O)cc2O)oc2cc(O)cc(O)c12	15.9	.	.	.	.	.
CCCCc1nnc(NC(=O)C2CC(=O)N(Cc3ccccc3)C2)s1 (stereo not drawn)	10.7	8.2	12.4	9.9	9.3	.
Cc1ccc(S(=O)(=O)N2[C@@H](c3ccc(C(C)(C)C)cc3)C(C(=O)O)=CC[C@H]2c2ccc(Cl)c(Cl)c2)cc1	.	32.5	15.1	-19.8	63.4*	-29.2
Cc1nc2ccc(NS(=O)(=O)c3ccc(Br)cc3)cc2s1	.	17.5	21.2	9.5	51.1*	33.9
COc1cc(CN2CCNC(=O)C2CC(=O)N(C)CCN2CCOCC2)cc(OC)c1 (stereo not drawn)	0.9	-5.1	1.6	18.0	12.8	.
Clc1ccccc1OCc1nnc2n1CCCCC2	.	-10.2	-3.4	-3.6	16.9	.
Cc1nc2sc(C(c3ccccc3)N3CCOCC3)c(O)n2n1 (stereo not drawn)	3.6	-4.1	8.5	-7.3	0.2	.
O=C(NC(=S)Nc1ccccc1Br)C1CC1	3.5	10.2	16.6	30.3	47.7	.
Cc1nc2cc(-c3ccccc3)sc2c(=O)n1N	-1.3	32.5	13.4	36.1	51.1*	52.8*
O=S(=O)(Nc1ccc(-c2nc3cccnc3s2)cc1)c1cccs1	.	4.1	3.3	9.6	14.4	.
Cc1ccc2c(c1)COc1c3ccc(C(=O)N4CCCCC4)cc3nn1-2	8.9	20.8	10.4	23.3	26.7	.
CC(C)CN=Cc1c(O)c([N+](=O)[O-])cc2oc3c(c12)CCCC3	50.2*	39.7	41.8	36.8	66.0*	1.0
Cc1sc(NC(=O)c2cccs2)c(C(N)=O)c1C	7.8	22.1	47.0	21.1	50.8*	67.3*
COc1ccc(C(=O)Nc2nc(-c3cccs3)c(NC(C)=O)s2)cc1	-48.7	-45.5	-0.8	-0.6	-24.7	.
COCCOC(=O)/C(=C\c1cc(C(C)(C)C)c(O)c(C(C)(C)C)c1)C(C)=O	1.7	33.0	5.1	35.7	59.5*	58.4*
Cc1ccc(-c2nnc(OCc3nc4ccccc4n3C)c3ccccc23)cc1	.	27.5	0.0	34.1	52.1*	50.5*
Cc1ccc(-c2nnc(OCc3cccnc3)c3ccccc23)cc1	0.7	-13.6	24.0	29.7	53.1*	54.0*
C(=N\N1CCOCC1)/c1nc(-c2ccccc2)n2ccccc12	-2.2	23.0	-7.8	13.2	10.3	.
Cc1ccc(S(=O)(=O)N/N=C\C=C\c2ccccc2)cc1	19.8	8.8	3.5	13.0	25.5	.
CC(=O)Oc1cccc(N2C(=O)c3cccc4c([N+](=O)[O-])ccc(c34)C2=O)c1	13.2	38.5	-4.4	33.2	50.6*	51.2*
Cc1ccc(C(=O)N=c2sccn2C)o1	0.1	13.0	14.5	-0.2	19.0	.
SMILES	NALP1 inh	TIM10 inh	NLRP3 yeast inh	tim10-1 inh	tim23-1 inh	tim23-1 conf
COc1cccc(Nc2nc(-c3ccccc3)nc3ccccc23)c1	-4.9	38.2	13.4	26.7	50.0*	44.8*
O=C(c1ccc(Cl)cc1)N1CCN(c2ncccn2)CC1	5.2	2.9	33.0	10.6	14.6	.
CN(C)c1ccc(/C=C/c2ccc3c4ccccc4ccc3[n+]2-c2ccccc2)cc1	-24.0	.	.	.	.	.
O=C(CN(Cc1ccccc1)C(=O)CCl)c1cccc(Br)c1	.	17.1	20.1	32.0	57.1*	44.9*
O=C(N/N=C/C(Br)=C/c1ccccc1)c1ccccc1F	24.0	37.2	27.7	-0.3	69.0*	51.1*
COc1ccc(/C=C2\CCC(C3CCCC3)C2=O)cc1 (stereo not drawn)	33.8	0.7	37.7	10.1	8.0	.
N#C/C(=C\c1ccc(Cl)cc1)C(=O)Nc1cccnc1	-4.2	9.0	6.7	20.0	64.8*	67.6*
Cc1ccc(NC(=S)N/N=C/c2c(Cl)cccc2Cl)c(C)c1	.	25.9	37.1	38.9	51.5*	40.2*
Cc1ccc(/C=C/C(=O)O)cc1S(=O)(=O)N1CCCCC1	8.5	-6.1	-7.2	-8.8	-1.7	.
O=c1c2ccccc2oc2c1ccc1ccccc12	.	27.6	.	-12.6	55.0*	21.2
CCOC(=O)C1=CN(Cc2cccc(F)c2)S(=O)(=O)NC1c1ccc(Br)cc1F (stereo not drawn)	.	19.3	.	29.1	56.0*	46.2*
CCN(CC)CCCN1CC(=O)N2[C@@H](Cc3c([nH]c4ccccc34)C2(C)C)C1=O	21.1	1.8	3.5	-10.0	3.4	.
COc1cc2c(c(OC)c1OC)C(c1ccccc1C)CC(=O)O2 (stereo not drawn)	.	5.2	.	3.1	54.7*	20.8
CC(=O)c1c(O)c2ccccc2n(Cc2ccccc2)c1=O	1.9	10.6	16.9	27.7	56.3*	35.9
N=C1/C(=C\c2coc3ccccc3c2=O)C(=O)N=C2SC(c3ccncc3)=NN12	.	34.6	13.3	22.0	53.5*	5.8
COc1ccc(OC)c2c1sc(=NC(=O)C(C)C)n2C	-1.1	23.6	27.9	31.0	52.6*	46.8*
O=C(COc1ccccc1Cc1ccccc1)Nc1cccnc1	.	-0.6	22.8	8.4	33.0	.
Cc1cccc(OCCN2C(=O)C(=O)c3cccc(C)c32)c1	27.1	10.2	25.8	12.7	31.0	.
N#Cc1nc(Nc2cc(F)cc(F)c2)c2ncn(CC(F)F)c2n1	.	21.2	36.8	19.7	52.4*	36.1
Cc1nc(-c2ccc(F)cc2)c(CC(=O)N(C)CC(=O)Nc2ccc(F)cc2)s1	.	8.5	17.1	16.9	27.0	.
COc1ccc(N(CC(=O)NCc2ccc3c(c2)OCO3)C(=O)c2csnn2)cc1	2.7	-15.2	-4.6	-11.4	1.2	.
O=C(COC(=O)C1CC1)NCc1ccccc1	.	-6.4	9.9	-7.5	6.1	.
CC(C)(C)C(=O)/C=c1\[nH]c(=O)/c(=C\c2ccc(F)cc2)s1	26.9	23.8	28.6	20.6	52.1*	50.7*
CC1CCN(c2ccc(NC(=O)c3ccc([N+](=O)[O-])o3)cc2)CC1	.	25.0	17.9	37.4	55.5*	-13.4
O=C(CC(=O)c1cc(Cl)ccc1O)c1ccccc1	-19.2	23.1	17.4	34.2	55.5*	65.0*
O=C1[C@H](Oc2ccccc2)[C@@H](c2ccccc2)N1c1ccncc1	.	18.5	.	29.4	61.6*	31.9
Cc1ccc(NCC(=O)c2ccccc2)cc1Cl	32.0	1.3	9.5	10.5	7.3	.
COc1ccc(-c2coc3cc(OC(C)=O)c(OC)cc3c2=O)cc1	.	19.5	16.0	4.5	53.2*	28.4
